{
  "source": "PubChem BioAssay (Tox21)",
  "note": "Results filed as inconclusive are left out. A number with no mark means an inactive call. Calls come from the whole dose curve. % is set by controls: 0 for no effect and ±100 for the full control effect.",
  "data": [
    {"target": "Beta-2 adrenergic receptor (Homo sapiens) (UniProt P07550)", "sequence (P07550 whole entry, looked up)": "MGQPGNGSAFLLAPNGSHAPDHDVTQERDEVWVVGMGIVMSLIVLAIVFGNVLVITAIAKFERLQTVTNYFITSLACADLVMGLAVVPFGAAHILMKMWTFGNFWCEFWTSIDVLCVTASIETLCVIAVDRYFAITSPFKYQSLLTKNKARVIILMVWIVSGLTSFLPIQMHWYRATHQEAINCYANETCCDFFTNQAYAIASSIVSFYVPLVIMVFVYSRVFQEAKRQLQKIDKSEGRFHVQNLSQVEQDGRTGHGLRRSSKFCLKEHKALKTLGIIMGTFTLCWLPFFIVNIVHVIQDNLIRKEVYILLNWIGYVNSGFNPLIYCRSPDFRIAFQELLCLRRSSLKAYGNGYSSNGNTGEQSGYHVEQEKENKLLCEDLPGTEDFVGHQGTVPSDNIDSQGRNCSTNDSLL", "experiment": "Adrenergic beta2 receptor (ADRB2) small molecule agonists, cell-based qHTS assay (AID 1963593);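 note: CHO cells stably overexpressing human ADRB2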", "settings": "CHO-ADRB2 cells, cAMP HTRF, 30 min; series mostly up to 92.4 µM; activation: at the top concentration", "method_in_brief": "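CHO cells stably over-expressing ADRB2 were plated overnight at 37C, then dosed with compounds plus a stimulation mix containing 100uM IBMX and 25uM Ro-20-1724 for 0.5hr at room temperature. cAMP was measured by HTRF competition, 1hr.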", "values": [
      {"smiles": "CC(C)COC(=O)c1ccc(N)cc1", "activation": "5.08% [at 42.5 µM]"},
      {"smiles": "CCCc1cc(C(N)=S)ccn1", "activation": "3.59% [at 42.5 µM]"},
      {"smiles": "CCO/C([O-])=N/c1c[n+](N2CCOCC2)no1", "activation": "0.391% [at 42.5 µM]"},
      {"smiles": "CSc1cnccn1", "activation": "1.74%"},
      {"smiles": "CCCCCCCOC(C)=O", "activation": "-18.4%"},
      {"smiles": "CCc1cnc(C(=O)O)c(C(=O)O)c1", "activation": "-1.33%"},
      {"smiles": "NS(=O)(=O)c1ccc(NC(=O)CCC(=O)O)cc1", "activation": "-8.82% [at 42.5 µM]"},
      {"smiles": "COc1ccc(C(=O)CC(=O)c2ccc(C(C)(C)C)cc2)cc1", "activation": "-12.3% [at 42.5 µM]"},
      {"smiles": "CCO[Si](OCC)(OCC)c1ccccc1", "activation": "11.8%"},
      {"smiles": "CCC1COC(=O)O1", "note": "(stereo not drawn)", "activation": "13.4%"},
      {"smiles": "CCCOCCOCCOCCO", "activation": "-1.67%"},
      {"smiles": "N=C(N)c1ccc2cc(OC(=O)c3ccc(N=C(N)N)cc3)ccc2c1", "activation": "15.3% [at 42.5 µM]"},
      {"smiles": "O=[N+]([O-])c1ccc(F)cc1F", "activation": "-14%"},
      {"smiles": "CC(=O)N(c1onc(C)c1C)S(=O)(=O)c1ccc(N)cc1", "activation": "22.1% [at 42.5 µM]"},
      {"smiles": "OC[C@H]1O[C@@H](O[C@H]2[C@H](O)[C@@H](O)[C@H](O)O[C@@H]2CO)[C@H](O)[C@@H](O)[C@H]1O", "activation": "2.69%"},
      {"smiles": "c1ccc2c(c1)CCC2", "activation": "-2.33%"},
      {"smiles": "NCCC(O)(P(=O)(O)O)P(=O)(O)O", "activation": "5.44% [at 42.5 µM]"},
      {"smiles": "CO[Si](OC)(OC)c1ccccc1", "activation": "3.9%"},
      {"smiles": "CC[C@H]1CN2CCc3cc(OC)c(OC)cc3[C@@H]2C[C@@H]1C[C@H]1NCCc2cc(OC)c(OC)cc21", "activation": "-4.21% [at 42.5 µM]"},
      {"smiles": "CC(C)c1cccc(O)c1", "activation": "-0.968%"},
      {"smiles": "CC/C=C\\CC1=C(C)CCC1=O", "activation": "1.67%"},
      {"smiles": "CCC(C)S", "note": "(stereo not drawn)", "activation": "11% [at 3.27 µM]"},
      {"smiles": "CCCCOC(=O)C(C)OC(=O)CCC", "note": "(stereo not drawn)", "activation": "1.33%"}
    ]}
  ]
}
